# Experimental data from the supplement of paper PMC12067093, “Discovery and optimisation of a covalent ligand for TRIM25 and its application to targeted protein ubiquitination” (Chemical Science, 2025).
# Of roughly 21,000 targets only a part is listed; those with the largest changes were picked by preference.
# Compound: CC1Cc2ccccc2N1C(=O)C1CCCN(C1)C(=O)CCl (mixture of isomers) [TRIM25 ligand 11 (diastereomer mixture)]
# Test: probe-labelled cysteine peptide fold change vs DMSO (competition) (log2 fold change); higher = less target engagement (more negative = stronger competition)
# Conditions: THP-1, incubation time: 4 h
# 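Note: competitive chemoproteomic profiling in live THP-1 cells with an iodoacetamide desthiobiotin (IA-DTB) probe, comparing probe-labelled peptide intensities in compound-treated cells against DMSO-treated controls.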
# Sequence of UniProt Q15555 (Q15555 whole entry, looked up): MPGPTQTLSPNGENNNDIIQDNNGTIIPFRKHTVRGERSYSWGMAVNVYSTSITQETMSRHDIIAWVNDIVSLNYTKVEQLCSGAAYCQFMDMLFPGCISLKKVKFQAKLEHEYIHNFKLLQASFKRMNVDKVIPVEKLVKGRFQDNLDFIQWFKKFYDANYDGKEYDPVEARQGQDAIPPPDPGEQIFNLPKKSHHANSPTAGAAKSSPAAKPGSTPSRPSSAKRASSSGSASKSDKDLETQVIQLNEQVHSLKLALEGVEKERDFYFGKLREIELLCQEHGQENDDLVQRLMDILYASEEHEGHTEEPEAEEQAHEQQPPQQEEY
# Sequence of UniProt P27816 (P27816 whole entry, looked up): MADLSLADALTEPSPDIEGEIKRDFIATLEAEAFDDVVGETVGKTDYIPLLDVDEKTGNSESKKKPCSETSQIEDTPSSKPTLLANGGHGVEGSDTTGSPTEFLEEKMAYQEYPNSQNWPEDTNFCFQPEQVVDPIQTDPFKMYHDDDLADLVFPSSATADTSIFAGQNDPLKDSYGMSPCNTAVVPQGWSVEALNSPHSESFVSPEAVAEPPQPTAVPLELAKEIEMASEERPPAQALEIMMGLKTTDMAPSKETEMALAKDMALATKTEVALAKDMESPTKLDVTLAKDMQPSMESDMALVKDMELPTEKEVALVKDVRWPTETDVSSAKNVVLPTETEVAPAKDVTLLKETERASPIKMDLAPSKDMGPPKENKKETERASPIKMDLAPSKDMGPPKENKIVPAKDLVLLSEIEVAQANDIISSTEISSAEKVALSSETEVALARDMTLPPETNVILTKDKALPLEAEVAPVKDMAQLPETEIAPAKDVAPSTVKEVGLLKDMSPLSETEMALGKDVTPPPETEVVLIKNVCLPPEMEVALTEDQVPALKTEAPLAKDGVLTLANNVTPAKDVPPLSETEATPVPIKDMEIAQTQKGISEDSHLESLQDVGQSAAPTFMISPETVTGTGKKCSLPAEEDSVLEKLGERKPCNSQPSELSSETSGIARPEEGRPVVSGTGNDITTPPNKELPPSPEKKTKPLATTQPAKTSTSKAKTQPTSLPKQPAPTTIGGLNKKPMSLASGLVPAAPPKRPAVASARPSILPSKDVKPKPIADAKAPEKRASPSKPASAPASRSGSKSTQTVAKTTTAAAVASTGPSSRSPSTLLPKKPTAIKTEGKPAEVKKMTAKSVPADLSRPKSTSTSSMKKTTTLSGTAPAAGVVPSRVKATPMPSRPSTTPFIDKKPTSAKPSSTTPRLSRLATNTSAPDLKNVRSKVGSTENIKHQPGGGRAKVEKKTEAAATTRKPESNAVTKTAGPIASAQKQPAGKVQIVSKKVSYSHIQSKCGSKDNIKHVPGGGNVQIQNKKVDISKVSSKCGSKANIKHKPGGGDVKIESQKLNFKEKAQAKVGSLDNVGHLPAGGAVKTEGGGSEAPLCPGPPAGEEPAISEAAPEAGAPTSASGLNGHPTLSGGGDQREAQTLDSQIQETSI
# Sequence of UniProt P48449 (P48449 whole entry, looked up): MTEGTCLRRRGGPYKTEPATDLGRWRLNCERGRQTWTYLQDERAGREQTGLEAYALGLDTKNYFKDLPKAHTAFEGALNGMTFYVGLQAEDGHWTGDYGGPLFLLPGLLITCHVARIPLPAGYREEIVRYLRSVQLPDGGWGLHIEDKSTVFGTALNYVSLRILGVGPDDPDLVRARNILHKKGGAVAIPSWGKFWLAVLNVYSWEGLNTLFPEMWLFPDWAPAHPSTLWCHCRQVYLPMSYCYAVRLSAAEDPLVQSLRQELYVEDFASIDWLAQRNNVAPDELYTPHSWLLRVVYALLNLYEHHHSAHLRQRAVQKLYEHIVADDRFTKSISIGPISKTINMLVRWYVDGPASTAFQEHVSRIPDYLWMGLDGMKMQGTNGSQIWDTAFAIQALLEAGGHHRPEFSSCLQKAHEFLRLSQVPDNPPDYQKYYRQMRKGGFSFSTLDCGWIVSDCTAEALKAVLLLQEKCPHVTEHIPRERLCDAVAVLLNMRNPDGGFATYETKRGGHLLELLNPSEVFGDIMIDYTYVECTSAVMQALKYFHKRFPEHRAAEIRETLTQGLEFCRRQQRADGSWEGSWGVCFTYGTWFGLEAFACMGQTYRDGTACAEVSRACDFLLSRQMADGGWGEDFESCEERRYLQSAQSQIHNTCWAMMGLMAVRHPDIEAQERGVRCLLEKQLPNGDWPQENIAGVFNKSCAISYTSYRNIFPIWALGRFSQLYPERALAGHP
# Sequence of UniProt Q9UBG0 (Q9UBG0 whole entry, looked up): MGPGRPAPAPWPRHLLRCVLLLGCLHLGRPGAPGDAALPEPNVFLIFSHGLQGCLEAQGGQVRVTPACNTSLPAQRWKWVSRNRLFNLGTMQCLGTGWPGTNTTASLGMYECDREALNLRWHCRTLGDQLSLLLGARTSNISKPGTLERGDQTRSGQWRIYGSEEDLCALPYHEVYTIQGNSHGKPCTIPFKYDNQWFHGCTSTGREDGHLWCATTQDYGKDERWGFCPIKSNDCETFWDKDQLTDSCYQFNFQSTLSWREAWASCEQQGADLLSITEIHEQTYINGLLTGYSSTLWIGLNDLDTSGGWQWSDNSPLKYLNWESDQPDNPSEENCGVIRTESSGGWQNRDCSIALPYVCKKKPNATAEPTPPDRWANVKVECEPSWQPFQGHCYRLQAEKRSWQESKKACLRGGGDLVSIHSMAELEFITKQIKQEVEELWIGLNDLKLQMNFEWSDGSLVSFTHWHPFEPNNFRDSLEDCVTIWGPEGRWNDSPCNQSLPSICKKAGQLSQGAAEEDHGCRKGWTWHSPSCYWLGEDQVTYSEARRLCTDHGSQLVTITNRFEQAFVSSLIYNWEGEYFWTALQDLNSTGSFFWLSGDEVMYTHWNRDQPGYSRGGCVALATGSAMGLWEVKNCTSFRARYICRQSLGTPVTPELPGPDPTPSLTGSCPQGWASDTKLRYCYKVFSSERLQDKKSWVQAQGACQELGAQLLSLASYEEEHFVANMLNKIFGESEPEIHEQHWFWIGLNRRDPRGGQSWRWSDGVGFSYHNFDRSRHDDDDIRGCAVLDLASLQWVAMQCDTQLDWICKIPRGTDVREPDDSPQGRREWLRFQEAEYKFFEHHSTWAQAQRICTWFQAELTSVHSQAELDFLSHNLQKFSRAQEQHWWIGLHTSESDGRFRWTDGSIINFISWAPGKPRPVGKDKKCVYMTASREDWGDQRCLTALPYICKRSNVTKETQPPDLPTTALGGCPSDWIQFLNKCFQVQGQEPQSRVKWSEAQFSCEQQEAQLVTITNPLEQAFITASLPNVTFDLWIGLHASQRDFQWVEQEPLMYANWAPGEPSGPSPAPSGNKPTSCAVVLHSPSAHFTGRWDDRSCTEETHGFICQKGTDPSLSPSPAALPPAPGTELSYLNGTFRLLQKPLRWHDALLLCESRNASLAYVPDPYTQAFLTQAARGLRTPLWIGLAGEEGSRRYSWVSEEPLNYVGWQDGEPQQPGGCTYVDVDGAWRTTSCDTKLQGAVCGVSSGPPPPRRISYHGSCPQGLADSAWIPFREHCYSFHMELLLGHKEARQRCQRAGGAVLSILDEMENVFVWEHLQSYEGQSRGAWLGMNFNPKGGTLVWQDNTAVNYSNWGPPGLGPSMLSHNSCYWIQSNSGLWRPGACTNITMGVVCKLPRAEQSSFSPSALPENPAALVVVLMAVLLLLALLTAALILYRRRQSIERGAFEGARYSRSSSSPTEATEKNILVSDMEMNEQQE
# Sequence of UniProt O95396 (O95396 whole entry, looked up): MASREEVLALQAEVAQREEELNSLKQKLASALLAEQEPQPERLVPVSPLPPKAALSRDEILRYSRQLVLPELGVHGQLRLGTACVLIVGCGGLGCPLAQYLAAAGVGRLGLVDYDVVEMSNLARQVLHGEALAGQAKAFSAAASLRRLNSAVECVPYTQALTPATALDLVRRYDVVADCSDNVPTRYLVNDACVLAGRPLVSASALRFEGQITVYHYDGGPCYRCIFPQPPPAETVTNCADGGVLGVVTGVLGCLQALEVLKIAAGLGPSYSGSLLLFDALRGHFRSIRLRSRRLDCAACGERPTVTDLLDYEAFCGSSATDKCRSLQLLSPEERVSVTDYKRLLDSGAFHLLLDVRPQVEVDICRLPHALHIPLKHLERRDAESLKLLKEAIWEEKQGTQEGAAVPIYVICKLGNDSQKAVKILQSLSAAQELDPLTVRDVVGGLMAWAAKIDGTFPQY
# Sequence of UniProt Q8N6R0 (Q8N6R0 whole entry, looked up): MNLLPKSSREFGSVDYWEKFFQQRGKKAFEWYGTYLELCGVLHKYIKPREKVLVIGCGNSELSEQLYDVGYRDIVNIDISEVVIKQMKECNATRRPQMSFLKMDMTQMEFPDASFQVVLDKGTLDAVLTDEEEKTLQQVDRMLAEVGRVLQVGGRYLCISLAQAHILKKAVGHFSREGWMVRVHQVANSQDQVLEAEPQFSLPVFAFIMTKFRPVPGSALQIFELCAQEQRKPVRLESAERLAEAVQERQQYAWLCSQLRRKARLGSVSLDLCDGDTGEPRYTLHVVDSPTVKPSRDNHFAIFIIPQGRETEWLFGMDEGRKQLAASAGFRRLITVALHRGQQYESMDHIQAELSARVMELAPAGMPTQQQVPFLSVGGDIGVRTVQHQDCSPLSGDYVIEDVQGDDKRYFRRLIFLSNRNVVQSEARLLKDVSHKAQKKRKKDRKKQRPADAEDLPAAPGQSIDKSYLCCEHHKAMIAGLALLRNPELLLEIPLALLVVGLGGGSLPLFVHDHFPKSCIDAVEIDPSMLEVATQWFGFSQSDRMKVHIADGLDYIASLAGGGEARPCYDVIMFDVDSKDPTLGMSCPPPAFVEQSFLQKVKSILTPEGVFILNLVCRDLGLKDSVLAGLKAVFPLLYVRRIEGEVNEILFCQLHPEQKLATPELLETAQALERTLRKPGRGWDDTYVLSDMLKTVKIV
Target,probe-labelled cysteine peptide fold change (10 µM),probe-labelled cysteine peptide fold change (50 µM)
METTL13_Q8N6R0_226_FRPVPGSALQIFELCAQEQR (UniProt Q8N6R0),0.025,-0.292
NAA10_P41227_17+21_NARPEDLMNMQHCNLLCLPENYQMK (UniProt P41227),-0.0777,-0.156
MYO9B_Q13459_1169_HIQSCK (UniProt Q13459),-0.0237,-0.105
NBAS_A2RRP1_1634_QLHCYNER (UniProt A2RRP1),0.000992,-0.0554
MOCS3_O95396_193_YLVNDACVLAGRPLVSASALR (UniProt O95396),-0.0913,-0.0185
MAP4_P27816_635_CSLPAEEDSVLEK (UniProt P27816),-0.069,-0.135
MAPRE2_Q15555_279_EIELLCQEHGQENDDLVQR (UniProt Q15555),-0.0442,-0.23
MOGS_Q13724_137_HTCEQGDGVGPYGWEFHDGLSFGR (UniProt Q13724),-0.0183,-0.127
MVP_Q14764_515_ALCLLLGPDFFTDVITIETADHAR (UniProt Q14764),0.505,0.893
MYCBP2_O75592_3786_NITINCVK (UniProt O75592),-0.237,0.117
LSS_P48449_484_LCDAVAVLLNMR (UniProt P48449),-0.0996,-0.128
MRC2_Q9UBG0_201_YDNQWFHGCTSTGR (UniProt Q9UBG0),-0.768,-1.05
NCAPG2_Q86XI2_776_NRECLLSAPR (UniProt Q86XI2),-0.0525,-0.00285
NAPA_P54920_212+215_AALCHFCIDMLNAK (UniProt P54920),-0.0124,0.149
